PubChem BioAssay (NCATS)
For part of these data: Entries with a potency or affinity are not part of this list. Calls of active or inactive are those of the source. No rule for the calls is given here.

Key:
[1] = Ebola virus entry assay, green fluorescence channel
[2] = Ebola virus entry assay, blue channel fluorescence
[3] = Ebola virus entry assay, ratio channel
[4] = Ebola virus entry assay, green channel fluorescence
[5] = Ebola virus entry assay, reporter ratio channel; Channel type: primary
[6] = Ebola virus entry assay, blue channel (ratio component)

Measured: efficacy
For efficacy in this document: 0% is about no effect.

NC(=O)CC[C@@H](N)C(=O)O
inactive: [1] -11.5% | [2] | [3] | [4] | [5] | [6]

CCOC(=O)OC(C)OC1=C(C(=O)Nc2ccccn2)N(C)S(=O)(=O)c2ccccc21 (centres undefined)
inactive: [1] 12.4% | [2] | [3] | [4] | [5] | [6]

COc1cc2[nH]c(=O)[nH]c(=O)c2cc1OC
inactive: [1] 23.8% | [2] | [3] | [4] | [5] | [6]

O=C(CCCCC(=O)Nc1c(I)cc(I)c(C(=O)O)c1I)Nc1c(I)cc(I)c(C(=O)O)c1I
inactive: [1] 11.5% | [2] | [3] | [4] | [5] | [6]

CN(C)CCc1c[nH]c2ccc(O)cc12
inactive: [1] -13.8% | [2] | [3] | [4] | [5] | [6]

CN(C)C(=O)Nc1ccc(Cl)c(Cl)c1
inactive: [1] 15.7% | [2] | [3] | [4] | [5] | [6]

C#C[C@]1(OC(C)=O)CC[C@H]2[C@@H]3CCC4=C[C@@H](OC(C)=O)CC[C@@H]4[C@H]3CC[C@@]21C
inactive: [1] -36.9% | [2] | [3] | [4] | [5] | [6]

Oc1ccc(O)cc1
inactive: [1] 16.5% | [2] | [3] | [4] | [5] | [6]

O=c1ccc2ccccc2o1
inactive: [1] 11.1% | [2] | [3] | [4] | [5] | [6]

OC(CN1CCC(Cc2ccc(F)cc2)CC1)c1ccc(Cl)cc1 (centres undefined)
inactive: [1] -10% | [2] | [3] | [4] | [5] | [6]

CCCCOC(=O)CCCCCCCCC(=O)OCCCC
inactive: [1] -13.9% | [2] | [3] | [4] | [5] | [6]

N[C@H]1CN(c2c(F)cc3c(=O)c(C(=O)O)cn(C4C[C@@H]4F)c3c2Cl)CC12CC2 (some centres undefined)
inactive: [1] -25.5% | [2] | [3] | [4] | [5] | [6]

O=C(O)Cc1ccc2c(c1)C(=O)c1ccccc1CO2
inactive: [1] 17% | [2] | [3] | [4] | [5] | [6]

C=C(C)C(=O)OCC(O)CO (centres undefined)
inactive: [1] -24.2% | [2] | [3] | [4] | [5] | [6]

NS(=O)(=O)c1cc(C(=O)O)c(NCc2ccco2)cc1Cl
inactive: [1] -30.8% | [2] | [3] | [4] | [5] | [6]

CN(C)CCCO[C@@H]1[C@H]2OC(C)(C)O[C@H]2O[C@@H]1C(O)CO (some centres undefined)
inactive: [1] -11.8% | [2] | [3] | [4] | [5] | [6]

CCCCCOc1ccc(C2SC(=O)NC2=O)cc1OCC (centres undefined)
inactive: [1] 24.1% | [2] | [3] | [4] | [5] | [6]

COP(=O)(OC)OC=C(Cl)Cl
inactive: [1] 29.4% | [2] | [3] | [4] | [5] | [6]

CC(=O)N1CCN(c2ccc(O)cc2)CC1
inactive: [1] 19.8% | [2] | [3] | [4] | [5] | [6]

C[C@@H](O)[C@H]1C(=O)N2C(C(=O)O)=C([C@H]3CCCO3)S[C@H]12
inactive: [1] -19.1% | [2] | [3] | [4] | [5] | [6]

NCCc1cnc[nH]1
inactive: [1] 13.4% | [2] | [3] | [4] | [5] | [6]

c1ccc([C@H]2CN3CCSC3=N2)cc1
inactive: [1] -38.1% | [2] | [3] | [4] | [5] | [6]

CC1Sc2c(C(=O)O)c(=O)c3cc(F)c(N4CCNCC4)cc3n21 (centres undefined)
inactive: [1] 10.3% | [2] | [3] | [4] | [5] | [6]

Cc1cccc(C)c1NC(=O)CN1CCCC1
inactive: [1] 18.6% | [2] | [3] | [4] | [5] | [6]

O=C(OCC(COC(=O)c1cccnc1)(COC(=O)c1cccnc1)COC(=O)c1cccnc1)c1cccnc1
inactive: [1] -29.2% | [2] | [3] | [4] | [5] | [6]

CC(=O)OCC(=O)Nc1cc(C#N)cc(NC(=O)COC(C)=O)c1Cl
inactive: [1] 24.6% | [2] | [3] | [4] | [5] | [6]

C[C@H]1COc2c(C3(N)CC3)c(F)cc3c(=O)c(C(=O)O)cn1c23
inactive: [1] 9.63% | [2] | [3] | [4] | [5] | [6]

O=C(NN1CCCC1)NS(=O)(=O)c1ccc(Cl)cc1
inactive: [1] -14.3% | [2] | [3] | [4] | [5] | [6]

O=Cc1ccc(O)c(O)c1O
inactive: [1] 43% | [2] | [3] | [4] | [5] | [6]
